The values that follow come from PubChem BioAssay (Tox21).

The nature of experiment [1]: qHTS assay to identify small molecule antagonists of the estrogen related receptor (ERR) signaling pathway from Tox21 library - cell viability counter screen (AID 1224834). Also: nearly all actives have a fitted effect of over 30% in size. In a few lines:
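ERR cells, 2,000/well; 6 h settle at 37 C/5% CO2; pin-tool compound transfer in DMSO; 17.5 h at 37 C; CellTiter-Fluor, 30 min; fluorescence intensity.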
(In general: In qHTS, concentration-response curves come from the screen itself.)

The target in experiment [2] is Luciferin 4-monooxygenase (Photinus pyralis) (UniProt P08659). Description: qHTS assay to identify small molecule inhibitors of firefly luciferase (AID 1224835). Also: nearly all actives have a fitted effect of over 25% in size. Also: potency is read from the fitted curve at half-maximal effect. In outline: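 Inhibition of purified Photinus luciferase is measured by luminescence. Substrate levels (D-luciferin, ATP) sit at their KM values. Each compound is tested in a concentration series.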
A short description of experiment [3]: qHTS assay to identify small molecule agonists of the constitutive androstane receptor (CAR) signaling pathway - cell viability counter screen (AID 1224836). Also: nearly all actives have a fitted effect of over 45% in size. In a few lines: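 Compound titrations (15 concentrations) went onto HepG2-CYP2B6-hCAR cells 4 h after seeding, alongside PK11195 at a final 0.75 uM; a 23 h, 37 C/5% CO2 incubation preceded CellTiter-Fluor viability measurement.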

Experiment [4] is described as follows: qHTS assay to identify small molecule antagonists of the constitutive androstane receptor (CAR) signaling pathway - cell viability counter screen (AID 1224837). Also: nearly all actives have a fitted effect of over 45% in size. In outline: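 Viability was measured with CellTiter-Fluor in a HepG2 line carrying stably transfected hCAR and a CYP2B6-2.2kb construct. Cells were exposed for 23 hr at 37 C to 15 compound concentrations with 50 nM CITCO as agonist.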

For experiment [5], the target named is Nuclear receptor subfamily 1 group I member 3 (Homo sapiens) (UniProt Q14994). The experiment in a line: qHTS assay to identify small molecule antagonists of the constitutive androstane receptor (CAR) signaling pathway (AID 1224838).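 Also: HepG2 cells stably expressing hCAR with CYP2B6 luciferase reporter stimulated by CITCO; nearly all actives have a fitted effect of over 40% in size.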 In outline: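 Antagonist mode used CITCO at a final 50 nM to activate CAR in human hepatoma HepG2 cells carrying stable hCAR and a 2.2 kb CYP2B6 promoter-luciferase construct. Compounds were tested at 15 concentrations over 24 h, with luminescence as the end point.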

The target is the same in experiment [6]. Description: qHTS assay to identify small molecule agonists of the constitutive androstane receptor (CAR) signaling pathway (AID 1224839). Also: nearly all actives have a fitted effect of over 15% in size. In outline: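 In this screen, CAR-driven CYP2B6 promoter activity is measured by luminescence in HepG2-CYP2B6-hCAR cells after 24 h with test compounds and 0.75 uM PK11195 (final concentration).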
The nature of experiment [7]: qHTS assay to identify small molecule antagonists of the estrogen related receptor signaling pathway with the pleiotropic PPARgamma coactivator (PGC) from Tox21 10K library - cell viability counter screen (AID 1224840; active = well fitted cell-killing curve with a large enough effect in the repeat runs, not every such curve was filed as active; also: nearly all actives have a fitted effect of over 40% in size). In a few lines: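 Multiplexed viability counter screen in the PGC/ERR cell line: cells treated with DMSO-dissolved compounds for 17.5 hours at 37 C, then viability measured as CellTiter-Fluor fluorescence.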

Experiment [8] in a line: qHTS assay to identify small molecule antagonists of the estrogen related receptor signaling pathway with the pleiotropic PPARgamma coactivator (PGC) from Tox21 10K library (AID 1224841; call rule not given here; also: actives are mostly falling curves and most rising ones were filed inactive; nearly all actives have a fitted effect of over 50% in size). In outline:
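Steps: plate 2,000 PGC/ERR cells per well; incubate 6 h at 37 C with 5% CO2; transfer compounds from DMSO stocks by pin tool; incubate 18 h at 37 C; add One-Glo; measure luminescence 30 min later.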

The target of experiment [9] is Thyrotropin receptor (Homo sapiens) (UniProt P16473). Description: qHTS assay to identify small molecule agonists of the thyroid stimulating hormone receptor (TSHR) signaling pathway (AID 1224843; calls by dose curve; also: nearly all actives have a fitted effect of over 45% in size). In a few lines:
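A cell-based cAMP HTRF format was run in TSHR-transfected HEK293 cells, 800 per well. Treatment: 30 min, room temperature. Detection: 1 h with labelled cAMP and anti-cAMP cryptate. Concentration-response over 15 points, three replicates.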

Experiment [10] is described as follows: qHTS assay to identify small molecule agonists of the hypoxia (HIF-1) signaling pathway - cell viability counter screen (AID 1224844; calls by dose curve; also: nearly all actives have a fitted effect of over 50% in size). In a few lines: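 Cytotoxicity was measured in parallel with the HRE-driven beta-lactamase readout: after 17 hrs of compound exposure at 37C, HRE-bla ME-180 cells received CellTiter-Glo and luminescence was recorded 30 min later.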

A short description of experiment [11]: qHTS assay to identify small molecule agonists of H2AX (AID 1224845; active = well fitted activation curve with a large enough effect in the signal ratio in the repeat runs, not every such curve was filed as active; the % refers to the signal ratio). In outline:
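Phospho-H2AX Ser139 measured by HTRF (ex 320 nm; em 665 and 620 nm) after 24 hr antibody incubation. Compounds, 15 concentrations, 0.76% DMSO, were applied to CHO-K1 cells for 3hr at 37C before lysis.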

A short description of experiment [12]: qHTS assay to identify small molecule agonists of H2AX - cell viability counter screen (AID 1224847; calls by dose curve; also: top concentration of the series differs between compounds; nearly all actives have a fitted effect of over 30% in size). In outline: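 Read-out: CellTiter-Glo luminescence, 30 min RT. Cells: wild-type CHO-K1, 1000/well, 10% FBS, plated overnight at 37C. Treatment: 15 concentrations, 3 hr, 37C, 0.76% DMSO.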
Experiment [13] can be described thus: qHTS assay to identify small molecule antagonists of the estrogen related receptor (ERR) signaling pathway from Tox21 library (AID 1224848). Also: nearly all actives have a fitted effect of over 50% in size. In outline:
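ERR cell line, 2,000 cells/well. 6 h settle, then compound (DMSO) added; 18 h at 37 C; ONE-Glo luminescence after 30 min RT.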

The nature of experiment [14]: qHTS assay to identify small molecule agonists of the estrogen related receptor (ERR) signaling pathway from Tox21 library (AID 1224849; calls by dose curve; also: nearly all actives have a fitted effect of over 15% in size). Particulars: ERR reporter cell line, ONE-Glo luciferase, 18 h; at 92.4 µM (top of the series) unless noted. In outline: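 Cells carrying the ERR reporter were plated and allowed to settle for 6 h, exposed to library compounds for 18 h at 37 C, then lysed with ONE-Glo and luminescence measured.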

The nature of experiment [15]: qHTS RealTime-Glo MT Cell Viability Assay in HepG2 cells - 24 hour (AID 1224867). Also: nearly all actives have a fitted effect of over 50% in size. In a few lines: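 Compound treatment began 5 h after plating HepG2 cells (600/well) with NanoLuc luciferase and prosubstrate. Plates stayed at 37 C for 40 h; luminescence was captured at six time points, 0 h through 40 h.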
A short description of experiment [16]: qHTS RealTime-Glo MT Cell Viability Assay in HEK293 cells - 32 hour (AID 1224868). In outline:
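Quantitative high-throughput screen of the Tox21 10K library in HEK293: cells and RealTime-Glo reagents plated together, compound added at 5 h, luminescence monitored through 40 h at 37 C.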

A short description of experiment [17]: A CellTox Green Cytotoxicity Assay to monitor cytotoxicity in HEK293 cells - 0 hour (AID 1224869). Also: nearly all actives have a fitted effect of over 50% in size. In a few lines:
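Cells (HEK293, 600/well) and dye reagent are dispensed together. After 5 h at 37 C, 23 nL compound is pinned in. Plates stay at 37 C for 40 h with fluorescence read at 0h, 8h, 16h, 24h, 32h and 40h.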

The nature of experiment [18]: qHTS assay to identify small molecule agonists of the estrogen related receptor signaling pathway with the pleiotropic PPARgamma coactivator (PGC) from Tox21 10K library (AID 1224842). Also: nearly all actives have a fitted effect of over 15% in size. In outline:
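Luminescence from One-Glo (30 min, room temperature) measured after PGC/ERR cells had 18 h at 37 C with pinned compound (23 nL in DMSO). Cells had been seeded at 2,000 per well and pre-incubated 6 h.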

Experiment [19] can be described thus: qHTS assay to identify small molecule agonists of the hypoxia (HIF-1) signaling pathway (AID 1224846; active = well fitted activation curve with a large enough effect in the signal ratio in the repeat runs, not every such curve was filed as active; the % refers to the signal ratio). In a few lines: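 Compounds from the Tox21 10K library, dissolved in DMSO, are tested for induction of a hypoxia response element–controlled beta-lactamase reporter in ME-180 cells. Exposure lasts 17 hrs at 37C after a 5 hr settling period, followed by CCF4-AM FRET substrate.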

Unmarked numbers belong to inactive results. Records with an inconclusive call do not appear. The source made the active and inactive calls. Unless noted, calls follow the shape of the dose curve; as a rule, active = well fitted curve in the direction sought with a large enough effect in the repeat runs; inconclusive = weak or mixed curves; inactive = no such curve, though single readings can be large; an effect the other way counts as inactive or inconclusive.
% is scaled to controls: 0 for no effect and ±100 for the full control effect.

Nuclear receptor subfamily 1 group I member 3 (Homo sapiens), sequence (Q14994 whole entry, looked up): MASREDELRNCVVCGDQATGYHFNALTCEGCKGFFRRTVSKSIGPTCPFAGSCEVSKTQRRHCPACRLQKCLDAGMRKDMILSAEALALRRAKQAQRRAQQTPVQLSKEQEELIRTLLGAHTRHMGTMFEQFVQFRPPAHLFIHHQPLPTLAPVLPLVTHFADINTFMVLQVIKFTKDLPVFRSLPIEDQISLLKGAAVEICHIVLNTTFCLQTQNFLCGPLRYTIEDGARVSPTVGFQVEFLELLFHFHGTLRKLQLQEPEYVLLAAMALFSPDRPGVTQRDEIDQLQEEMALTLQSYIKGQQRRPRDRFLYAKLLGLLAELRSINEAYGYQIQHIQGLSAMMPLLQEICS
Luciferin 4-monooxygenase (Photinus pyralis), sequence (P08659 whole entry, looked up): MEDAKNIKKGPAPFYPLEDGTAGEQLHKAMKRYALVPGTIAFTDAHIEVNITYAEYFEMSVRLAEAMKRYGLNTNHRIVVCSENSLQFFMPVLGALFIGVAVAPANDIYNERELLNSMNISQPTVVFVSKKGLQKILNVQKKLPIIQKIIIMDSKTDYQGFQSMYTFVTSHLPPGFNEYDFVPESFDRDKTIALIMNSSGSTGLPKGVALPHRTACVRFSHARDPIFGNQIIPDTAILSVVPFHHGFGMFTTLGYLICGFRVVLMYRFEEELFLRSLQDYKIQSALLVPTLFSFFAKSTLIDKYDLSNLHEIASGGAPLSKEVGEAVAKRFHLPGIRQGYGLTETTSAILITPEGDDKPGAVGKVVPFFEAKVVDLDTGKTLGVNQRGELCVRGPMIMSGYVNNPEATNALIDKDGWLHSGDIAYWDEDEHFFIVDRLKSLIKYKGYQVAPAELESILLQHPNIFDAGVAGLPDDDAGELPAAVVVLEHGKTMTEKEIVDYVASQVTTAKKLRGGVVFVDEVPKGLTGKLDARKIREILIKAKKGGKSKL
Thyrotropin receptor (Homo sapiens), sequence (P16473 whole entry, looked up): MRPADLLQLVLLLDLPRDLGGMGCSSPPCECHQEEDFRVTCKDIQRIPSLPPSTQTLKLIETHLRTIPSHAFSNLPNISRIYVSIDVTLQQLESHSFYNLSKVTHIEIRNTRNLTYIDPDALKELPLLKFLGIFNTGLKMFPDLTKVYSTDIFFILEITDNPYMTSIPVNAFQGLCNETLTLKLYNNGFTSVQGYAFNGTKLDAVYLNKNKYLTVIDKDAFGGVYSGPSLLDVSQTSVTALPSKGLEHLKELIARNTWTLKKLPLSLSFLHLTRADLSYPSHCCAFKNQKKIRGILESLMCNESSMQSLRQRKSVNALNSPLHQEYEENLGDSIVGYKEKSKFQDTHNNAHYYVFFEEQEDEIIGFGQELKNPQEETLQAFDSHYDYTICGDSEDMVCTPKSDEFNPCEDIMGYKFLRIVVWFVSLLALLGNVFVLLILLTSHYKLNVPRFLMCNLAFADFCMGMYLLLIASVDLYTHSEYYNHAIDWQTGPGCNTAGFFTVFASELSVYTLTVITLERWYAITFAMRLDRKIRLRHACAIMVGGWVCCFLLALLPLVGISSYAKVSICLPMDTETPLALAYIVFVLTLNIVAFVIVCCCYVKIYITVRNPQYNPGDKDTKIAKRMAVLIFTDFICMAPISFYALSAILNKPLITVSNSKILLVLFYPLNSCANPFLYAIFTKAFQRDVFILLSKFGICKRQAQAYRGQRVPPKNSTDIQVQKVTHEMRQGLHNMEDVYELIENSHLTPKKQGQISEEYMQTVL

Regarding `C[N+]1(C)CCC(=C(c2ccccc2)c2ccccc2)CC1`, the Potency entry in [1], in experiment [2], in experiment [3], in experiment [4], in experiment [5] and in experiment [6] was “inactive” each time. Also, the Potency entry in experiment [7], in experiment [8], in experiment [9], in experiment [10], in experiment [11] and in [12] was “inactive” throughout. For the same compound, the Potency result in experiment [13], in experiment [15], in [16] and in [17] was “inactive” throughout. Further, the activity change, positive = activation in [14] was -2% [at 42.5 µM].

Regarding `OC/C(Br)=C(\Br)CO`, the Potency result in experiment [1], in experiment [2], in experiment [3], in [4], in experiment [5] and in [6] was “inactive” each time. Further, the Potency entry in [7], in experiment [8], in [18], in experiment [9], in experiment [10] and in [11] was “inactive” throughout. Moreover, the Potency result in experiment [13], in experiment [15], in experiment [16] and in [17] was “inactive” each time. The outcome in experiment [19] was inactive.

Regarding `CN(C)CCOC1=Cc2ccccc2Sc2ccc(Cl)cc21`, the Potency entry in experiment [1], in experiment [2], in experiment [3], in experiment [4], in experiment [5] and in experiment [6] was “inactive” each time. Besides, the Potency result in [7], in experiment [8], in experiment [18], in experiment [9], in experiment [11] and in experiment [12] was “inactive” each time. Moreover, the Potency result in experiment [16] and in [17] was “inactive” in each case.

On to `CCCCCCCCSCCO`, for which the Potency result in experiment [1], in [3], in experiment [4], in experiment [5], in experiment [6] and in experiment [7] was “inactive” throughout. The Potency entry in experiment [8], in experiment [9], in [10], in [11], in experiment [12] and in experiment [13] was “inactive” in each case. Besides, the Potency result in [15], in experiment [16] and in experiment [17] was “inactive” in each case. In addition, the Potency in [2] is 71 µM (active). Moreover, the activity change, positive = activation in experiment [14] was -3.95%.

For `COC(=O)c1cc(S(N)(=O)=O)ccc1OC`, the Potency result in experiment [1], in experiment [2], in experiment [3], in [4], in experiment [5] and in experiment [6] was “inactive” in each case. Also, the Potency entry in experiment [7], in experiment [8], in experiment [9], in experiment [10], in experiment [11] and in [12] was “inactive” in each case. Besides, the Potency result in experiment [13], in [15] and in [16] was “inactive” in each case. The outcome in experiment [19] was inactive.

Take `CCN(Cc1cccc(S(=O)(=O)O)c1)c1ccc(C(=C2C=CC(=[N+](CC)Cc3cccc(S(=O)(=O)[O-])c3)C=C2)c2ccccc2)cc1`: the Potency result in experiment [1], in experiment [3], in experiment [4], in [5], in [6] and in [7] was “inactive” in each case. Moreover, the Potency result in [8], in experiment [18], in experiment [9], in experiment [10], in experiment [12] and in [13] was “inactive” in each case. The Potency entry in experiment [15], in experiment [16] and in [17] was “inactive” in each case. Besides, in experiment [2], the Potency is 22.3 µM (active). Further, the result in [19] was inactive. The activity change, positive = activation in [14] was 1.85% [at 42.5 µM].
